For orientation: inhibition means the relative decrease from the control value, in per cent.

Several values for one entry are separate records, joined by “and”; a condition that tells them apart may be missing. Equal entries are not always repeated.

The target in test [1] is MAP/microtubule affinity-regulating kinase 3 (Homo sapiens) (UniProt P27448). The settings on record: at 1 µM.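 Note: reported values are averaged percent inhibition of MARK3.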
Test [2] concerns the target T1, MAP/microtubule affinity-regulating kinase 4 (Homo sapiens) (UniProt Q96L34).
T1 sequence (whole entry): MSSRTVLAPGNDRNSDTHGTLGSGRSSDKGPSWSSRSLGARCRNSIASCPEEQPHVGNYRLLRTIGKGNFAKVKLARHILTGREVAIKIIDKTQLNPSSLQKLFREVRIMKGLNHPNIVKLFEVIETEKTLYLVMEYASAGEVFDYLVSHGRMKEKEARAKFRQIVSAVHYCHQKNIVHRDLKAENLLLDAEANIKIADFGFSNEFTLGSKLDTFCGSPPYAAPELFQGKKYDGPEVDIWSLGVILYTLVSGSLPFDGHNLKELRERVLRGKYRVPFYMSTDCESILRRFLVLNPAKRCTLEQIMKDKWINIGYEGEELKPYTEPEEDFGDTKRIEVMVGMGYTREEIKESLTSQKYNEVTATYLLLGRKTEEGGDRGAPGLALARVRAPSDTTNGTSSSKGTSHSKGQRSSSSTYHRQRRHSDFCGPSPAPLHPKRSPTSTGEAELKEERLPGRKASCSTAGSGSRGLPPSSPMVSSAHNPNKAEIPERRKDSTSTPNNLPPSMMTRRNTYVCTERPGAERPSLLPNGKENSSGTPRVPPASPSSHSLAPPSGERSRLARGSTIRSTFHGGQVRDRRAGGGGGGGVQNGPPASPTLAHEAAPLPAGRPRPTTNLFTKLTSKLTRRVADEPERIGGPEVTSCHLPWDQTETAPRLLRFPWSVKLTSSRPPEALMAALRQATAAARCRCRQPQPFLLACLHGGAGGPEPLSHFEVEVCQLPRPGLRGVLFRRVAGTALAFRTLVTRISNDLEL
As to conditions: at 0.1 µM.

The target of test [3] is T1, MAP/microtubule affinity-regulating kinase 4 (Homo sapiens). As to conditions: at 1 µM.
Test [4] addresses Maternal embryonic leucine zipper kinase (Homo sapiens) (UniProt Q14680). The settings on record: at 0.1 µM.
Test [5] has the same target. As to conditions: at 1 µM.
Test [6] concerns the target MAP kinase-interacting serine/threonine-protein kinase 1 (Homo sapiens) (UniProt Q9BUB5). The settings on record: at 0.1 µM.
The target is the same in test [7]. The settings on record: at 1 µM.
Test [8] addresses MAP kinase-interacting serine/threonine-protein kinase 2 (Homo sapiens) (UniProt Q9HBH9). The settings on record: at 0.1 µM.
For test [9] the target is unchanged. The settings on record: at 1 µM.
Test [10] concerns the target Serine/threonine-protein kinase MARK2 (Homo sapiens) (UniProt Q7KZI7). As to conditions: at 0.1 µM.
Test [11] shares this target. The settings on record: at 1 µM.
The target in test [12] is PAS domain-containing serine/threonine-protein kinase (Homo sapiens) (UniProt Q96RG2). As to conditions: at 0.1 µM.
The target is the same in test [13]. The settings on record: at 1 µM.
Test [14] addresses Phosphorylase b kinase gamma catalytic chain, skeletal muscle/heart isoform (Homo sapiens) (UniProt Q16816). As to conditions: at 0.1 µM.
The target is the same in test [15]. As to conditions: at 1 µM.
For test [16], the target named is T2, Phosphorylase b kinase gamma catalytic chain, liver/testis isoform (Homo sapiens) (UniProt P15735).
T2 sequence (whole entry): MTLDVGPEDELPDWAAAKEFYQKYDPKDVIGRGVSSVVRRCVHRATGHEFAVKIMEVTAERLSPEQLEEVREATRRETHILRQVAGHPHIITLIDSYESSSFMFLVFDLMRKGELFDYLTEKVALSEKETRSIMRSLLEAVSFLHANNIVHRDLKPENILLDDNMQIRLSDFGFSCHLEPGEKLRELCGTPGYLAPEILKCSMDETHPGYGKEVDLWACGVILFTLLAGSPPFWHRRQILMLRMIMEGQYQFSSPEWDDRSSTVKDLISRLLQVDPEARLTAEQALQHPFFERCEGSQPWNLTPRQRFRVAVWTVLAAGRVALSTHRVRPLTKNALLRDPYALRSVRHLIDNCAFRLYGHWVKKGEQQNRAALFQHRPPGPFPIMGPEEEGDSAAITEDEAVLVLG
As to conditions: at 0.1 µM.

The target in test [17] is T2, Phosphorylase b kinase gamma catalytic chain, liver/testis isoform (Homo sapiens). The settings on record: at 1 µM.
For test [18], the target named is Serine/threonine-protein kinase pim-1 (Homo sapiens) (UniProt P11309). The settings on record: at 0.1 µM.
For test [19] the target is unchanged. As to conditions: at 1 µM.
Test [20] deals with Serine/threonine-protein kinase pim-2 (Homo sapiens) (UniProt Q9P1W9). The settings on record: at 0.1 µM.
Serine/threonine-protein kinase pim-2 (Homo sapiens), sequence (Q9P1W9 whole entry, looked up): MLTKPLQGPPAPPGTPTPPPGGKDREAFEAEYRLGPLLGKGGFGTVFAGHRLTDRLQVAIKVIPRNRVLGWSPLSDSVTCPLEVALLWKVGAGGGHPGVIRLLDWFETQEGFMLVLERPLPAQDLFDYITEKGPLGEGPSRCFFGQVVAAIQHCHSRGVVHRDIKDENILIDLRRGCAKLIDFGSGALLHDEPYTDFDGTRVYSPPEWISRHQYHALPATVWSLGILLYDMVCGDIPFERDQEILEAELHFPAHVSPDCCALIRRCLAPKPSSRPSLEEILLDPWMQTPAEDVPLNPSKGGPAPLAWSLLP

Serine/threonine-protein kinase MARK2 (Homo sapiens), sequence (Q7KZI7 whole entry): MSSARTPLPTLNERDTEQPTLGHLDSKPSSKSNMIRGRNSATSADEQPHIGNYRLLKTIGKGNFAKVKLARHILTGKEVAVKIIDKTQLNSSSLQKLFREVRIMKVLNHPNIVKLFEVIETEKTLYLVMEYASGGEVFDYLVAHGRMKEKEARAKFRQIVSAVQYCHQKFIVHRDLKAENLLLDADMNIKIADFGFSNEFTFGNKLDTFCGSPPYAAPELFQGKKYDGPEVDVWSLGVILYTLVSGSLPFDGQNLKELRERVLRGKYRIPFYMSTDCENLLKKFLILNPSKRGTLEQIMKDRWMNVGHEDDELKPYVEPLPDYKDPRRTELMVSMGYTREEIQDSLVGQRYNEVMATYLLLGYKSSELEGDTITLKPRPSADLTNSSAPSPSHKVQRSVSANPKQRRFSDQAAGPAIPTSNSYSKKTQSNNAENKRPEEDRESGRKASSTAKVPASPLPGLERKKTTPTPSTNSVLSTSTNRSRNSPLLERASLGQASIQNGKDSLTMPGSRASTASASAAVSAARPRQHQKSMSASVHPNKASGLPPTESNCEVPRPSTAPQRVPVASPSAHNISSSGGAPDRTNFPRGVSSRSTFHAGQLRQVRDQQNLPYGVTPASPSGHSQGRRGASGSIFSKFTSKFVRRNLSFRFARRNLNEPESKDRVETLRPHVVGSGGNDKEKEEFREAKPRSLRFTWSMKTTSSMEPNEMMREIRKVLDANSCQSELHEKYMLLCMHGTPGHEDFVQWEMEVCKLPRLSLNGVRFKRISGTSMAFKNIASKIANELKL
MAP kinase-interacting serine/threonine-protein kinase 1 (Homo sapiens), sequence (Q9BUB5 whole entry, looked up): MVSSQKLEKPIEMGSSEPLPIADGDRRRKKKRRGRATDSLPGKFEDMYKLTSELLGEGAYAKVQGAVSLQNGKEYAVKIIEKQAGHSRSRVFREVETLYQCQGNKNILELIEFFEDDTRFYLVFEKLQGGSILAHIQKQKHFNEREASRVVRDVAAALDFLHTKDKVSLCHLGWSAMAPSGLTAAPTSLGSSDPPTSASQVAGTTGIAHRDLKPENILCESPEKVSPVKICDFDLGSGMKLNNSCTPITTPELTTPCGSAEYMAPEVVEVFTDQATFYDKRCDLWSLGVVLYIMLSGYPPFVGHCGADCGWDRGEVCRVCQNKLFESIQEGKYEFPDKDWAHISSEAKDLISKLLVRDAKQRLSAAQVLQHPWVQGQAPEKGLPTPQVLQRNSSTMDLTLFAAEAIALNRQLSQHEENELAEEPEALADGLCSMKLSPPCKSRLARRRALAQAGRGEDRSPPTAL
MAP kinase-interacting serine/threonine-protein kinase 2 (Homo sapiens), sequence (Q9HBH9 whole entry, looked up): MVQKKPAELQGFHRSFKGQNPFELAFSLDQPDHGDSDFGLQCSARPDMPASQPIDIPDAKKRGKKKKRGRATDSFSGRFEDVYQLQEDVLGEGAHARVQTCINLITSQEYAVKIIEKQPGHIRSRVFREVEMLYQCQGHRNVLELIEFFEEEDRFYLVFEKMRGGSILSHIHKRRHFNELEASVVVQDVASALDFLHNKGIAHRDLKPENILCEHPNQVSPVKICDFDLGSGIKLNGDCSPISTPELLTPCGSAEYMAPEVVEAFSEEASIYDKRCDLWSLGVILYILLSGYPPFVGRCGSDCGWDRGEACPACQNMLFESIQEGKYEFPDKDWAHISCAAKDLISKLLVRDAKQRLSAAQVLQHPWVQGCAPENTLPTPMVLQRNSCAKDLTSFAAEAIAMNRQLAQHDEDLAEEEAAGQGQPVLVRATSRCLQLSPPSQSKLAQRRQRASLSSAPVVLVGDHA
Phosphorylase b kinase gamma catalytic chain, skeletal muscle/heart isoform (Homo sapiens), sequence (Q16816 whole entry, looked up, canonical isoform): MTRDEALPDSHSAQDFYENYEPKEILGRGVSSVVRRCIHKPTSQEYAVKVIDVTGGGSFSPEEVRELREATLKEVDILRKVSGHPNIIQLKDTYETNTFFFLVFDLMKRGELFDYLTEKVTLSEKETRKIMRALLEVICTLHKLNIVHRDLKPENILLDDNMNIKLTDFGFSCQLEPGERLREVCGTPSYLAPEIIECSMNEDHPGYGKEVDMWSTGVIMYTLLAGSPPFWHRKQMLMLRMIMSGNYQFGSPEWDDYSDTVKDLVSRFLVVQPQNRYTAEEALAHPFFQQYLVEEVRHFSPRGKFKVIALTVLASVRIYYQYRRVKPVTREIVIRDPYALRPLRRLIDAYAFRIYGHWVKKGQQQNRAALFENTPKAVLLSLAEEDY
Maternal embryonic leucine zipper kinase (Homo sapiens), sequence (Q14680 whole entry, looked up): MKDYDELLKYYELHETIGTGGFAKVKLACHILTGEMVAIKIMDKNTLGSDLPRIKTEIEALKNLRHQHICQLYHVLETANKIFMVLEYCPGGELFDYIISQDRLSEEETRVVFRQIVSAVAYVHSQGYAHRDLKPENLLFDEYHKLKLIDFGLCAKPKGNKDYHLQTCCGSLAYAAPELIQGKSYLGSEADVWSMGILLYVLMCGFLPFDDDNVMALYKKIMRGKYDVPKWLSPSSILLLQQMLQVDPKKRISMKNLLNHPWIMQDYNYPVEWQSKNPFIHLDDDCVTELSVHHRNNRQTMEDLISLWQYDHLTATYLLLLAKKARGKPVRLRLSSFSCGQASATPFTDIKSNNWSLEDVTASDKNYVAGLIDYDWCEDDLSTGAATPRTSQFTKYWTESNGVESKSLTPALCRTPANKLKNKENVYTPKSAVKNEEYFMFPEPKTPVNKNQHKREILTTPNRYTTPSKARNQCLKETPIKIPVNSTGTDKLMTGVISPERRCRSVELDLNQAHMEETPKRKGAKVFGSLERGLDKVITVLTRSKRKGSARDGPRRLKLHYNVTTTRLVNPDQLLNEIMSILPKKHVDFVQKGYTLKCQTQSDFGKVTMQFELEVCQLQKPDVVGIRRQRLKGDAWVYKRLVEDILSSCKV
PAS domain-containing serine/threonine-protein kinase (Homo sapiens), sequence (Q96RG2 whole entry, the tested form may be a part): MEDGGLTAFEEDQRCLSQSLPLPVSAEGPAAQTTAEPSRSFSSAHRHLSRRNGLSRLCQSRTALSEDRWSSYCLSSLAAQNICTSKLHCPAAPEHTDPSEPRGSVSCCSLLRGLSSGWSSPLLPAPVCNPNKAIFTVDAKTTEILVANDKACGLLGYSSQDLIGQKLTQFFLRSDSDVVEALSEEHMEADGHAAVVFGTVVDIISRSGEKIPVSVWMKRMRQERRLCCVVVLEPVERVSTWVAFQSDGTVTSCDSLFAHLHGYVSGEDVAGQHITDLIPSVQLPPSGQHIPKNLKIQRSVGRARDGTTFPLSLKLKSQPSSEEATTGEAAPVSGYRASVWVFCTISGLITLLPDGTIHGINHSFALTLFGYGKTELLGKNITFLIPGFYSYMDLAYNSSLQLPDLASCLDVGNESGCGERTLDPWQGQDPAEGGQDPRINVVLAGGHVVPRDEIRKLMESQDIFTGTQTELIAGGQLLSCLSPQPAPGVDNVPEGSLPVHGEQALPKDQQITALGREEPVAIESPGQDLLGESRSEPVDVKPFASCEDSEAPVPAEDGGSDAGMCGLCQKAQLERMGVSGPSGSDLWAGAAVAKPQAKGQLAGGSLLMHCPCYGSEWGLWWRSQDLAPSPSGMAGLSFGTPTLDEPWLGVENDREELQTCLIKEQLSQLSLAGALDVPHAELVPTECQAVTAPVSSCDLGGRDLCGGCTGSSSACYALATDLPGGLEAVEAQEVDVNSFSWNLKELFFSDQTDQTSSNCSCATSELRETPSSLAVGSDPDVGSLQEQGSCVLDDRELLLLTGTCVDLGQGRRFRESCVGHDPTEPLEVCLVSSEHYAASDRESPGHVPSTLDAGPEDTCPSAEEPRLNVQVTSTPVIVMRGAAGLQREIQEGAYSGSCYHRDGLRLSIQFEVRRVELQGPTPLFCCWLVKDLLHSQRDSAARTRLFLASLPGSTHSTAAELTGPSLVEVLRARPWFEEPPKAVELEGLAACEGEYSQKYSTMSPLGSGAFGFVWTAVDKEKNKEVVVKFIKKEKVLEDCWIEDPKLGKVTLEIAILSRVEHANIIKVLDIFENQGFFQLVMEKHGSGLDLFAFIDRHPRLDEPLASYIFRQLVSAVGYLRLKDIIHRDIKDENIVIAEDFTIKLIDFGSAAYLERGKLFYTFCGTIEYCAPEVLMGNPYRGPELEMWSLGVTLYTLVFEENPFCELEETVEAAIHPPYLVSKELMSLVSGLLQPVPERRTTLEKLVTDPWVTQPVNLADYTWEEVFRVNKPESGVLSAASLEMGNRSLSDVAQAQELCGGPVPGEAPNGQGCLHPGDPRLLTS
Serine/threonine-protein kinase pim-1 (Homo sapiens), sequence (P11309 whole entry, looked up): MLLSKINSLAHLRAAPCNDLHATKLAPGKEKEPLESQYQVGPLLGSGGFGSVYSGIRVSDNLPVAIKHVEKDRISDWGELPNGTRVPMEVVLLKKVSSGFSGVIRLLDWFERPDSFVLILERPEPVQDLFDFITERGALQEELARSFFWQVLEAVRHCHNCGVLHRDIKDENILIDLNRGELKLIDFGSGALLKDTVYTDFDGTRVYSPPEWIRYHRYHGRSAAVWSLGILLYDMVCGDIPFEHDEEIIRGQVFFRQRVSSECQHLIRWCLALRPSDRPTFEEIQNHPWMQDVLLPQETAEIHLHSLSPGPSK

On to `CCn1c(-c2nonc2N)nc2cncc(C(=O)NCCNC)c21`, for which the inhibition was 16.6% in test [1]; 2.2% in [2]; 7.71% in [3]; 15.2% in test [4]; 61.2% in test [5]; 2.94% in test [6]. For the same compound, the inhibition was 6.9% in test [7]; 0.78% in test [8]; 13.4% in test [9]; -0.85% in [10]; 14% in test [11]; 0.06% in test [12]. The inhibition in test [13] came out at 3.5%; in test [14], 4.55%; in test [15] it was 7.35%; in test [16], 5.01%; in [17] it was 6.69%; in test [18], 46.4%. The inhibition in [19] worked out at 87%; in test [20], 1.81%.
As to `NS(=O)(=O)c1ccc(N/N=C2\C(=O)Nc3cccc(CCc4ccncc4)c32)cc1`, the inhibition in [1] was determined as 3.11%; in test [2], 2.47%; in test [3], 4.28%; in [4], 4.76%; in [5], 34.7%; in [6], 1.05%. In addition, the inhibition in test [7] stood at 0.27%; in test [8], 0.14%; in test [9], 1.83%; in [10], 0.98%; in [11], 4.73%; in test [12], 1.68%. The inhibition in test [13] was 1%; in test [14] it was 4.94%; in test [15] it was 11.7%; in [16], 0.33%; in test [17], -0.92%; in test [18], 0.54%. Moreover, the inhibition in test [19] worked out at 1.13%; in test [20] it was 0.11%.
In the case of `c1ccc(-c2n[nH]cc2-c2ccnc(-c3ccc(OCCn4ccnc4)cc3)c2)nc1`, the inhibition in test [1] is 6.87%; in [2] it was 1.49%; in test [3] it was 3.83%; in test [4], 2.12%; in test [5], 27.2%; in test [6], 0.75%. In addition, the inhibition in test [7] was 5.94%; in test [8], 0.5%; in test [9] it was 7.2%; in [10] it was -0.46%; in [11], -0.66%; in test [12], -0.73%. Further, the inhibition in test [13] was -0.48%; in test [14] it was 2.85%; in test [15], 6.86%; in test [16], -0.35%; in [17], 3.4%; in test [18], 0.32%. For the same compound, the figures for the inhibition in test [19] and in [20] were 0.45% and 0.56%, respectively.
`COC(=O)Nc1nc2cc(Oc3ccc(NC(=O)Nc4ccccc4)cc3)ccc2[nH]1`: the inhibition in [1] was 2.58%; in test [2] it was 1.19%; in test [3], 0.89%; in test [4] it was 0.33%; in [5] it was 2.1%; in test [6], 3%. For the same compound, the inhibition in [7] is 6.54%; in [8] it was 1.92%; in test [9], 4.02%; in test [10], 0.31%; in test [11], -0.9%; in test [12] it was 0.34%. The inhibition is 1.02% in test [13]; 4.15% in test [14]; 5.64% in test [15]; 4.43% in test [16]; 6.25% in test [17]; -0.24% in test [18]. The inhibition in test [19] stood at 0.02%; in [20], 0.15%.
Regarding `CN1CCN(Cc2ccc(-c3cc4ncnc(Nc5ccc(OCc6cccc(F)c6)c(Cl)c5)c4s3)o2)CC1`, the inhibition is 2.84% and 0.44% in test [1]; 1.62% and 1.87% in [2]; 3.52% and 3.32% in test [3]; 4.83% and 3.2% in test [4]; 6.62% and 9.42% in test [5]; 3.21% and 7.2% in [6]. The inhibition in test [7] is 18.6% and 22%; in test [8], -0.2% and 3.49%; in test [9], 9.13% and 14.2%; in test [10] it was 0.8% and 0.26%; in [11] it was 2.8% and -1.69%; in [12], 1.09% and -0.73%. Further, the inhibition in test [13] is 0.63% and 0.18%; in test [14] it was 4.48%; in [15] it was 6.3% and 12.4%; in [16] it was 3.47% and 7.21%; in test [17], 2.85% and 9.87%; in [18] it was -0.54% and 0.21%. The inhibition in [19] is 1.02% and 0.98%; in test [20], -0.52% and 0.67%.
As to `Nc1nonc1-c1nc2cnccc2n1C1CC1`, the inhibition in test [1] was 22.6% and 19%; in [2], 3.74% and 2.4%; in test [3], 11% and 8.22%; in [4], 10.2% and 12.6%; in test [5] it was 66.9% and 71.4%; in test [6], 3.95% and 1.61%. The inhibition in test [7] is 9.32% and 10.2%; in [8], 4.37% and 1.55%; in test [9], 18.2% and 15.1%; in test [10], 3.55% and -0.71%; in [11], 17.9% and 14.9%; in [12], 0.62% and -0.65%. Moreover, the inhibition was 1.08% and 0.92% in [13]; 5% and 3.93% in test [14]; 7.51% and 3.48% in test [15]; 4.1% and 2.66% in [16]; 1.15% and 2.16% in test [17]; 12.4% and 13.8% in [18]. Besides, the inhibition in test [19] is 56.3% and 59.1%; in test [20] it was 1.57% and -2.36%.
With `O=C1Nc2ccccc2/C1=C1\CCc2cc(O)ccc21`, the inhibition worked out at 40.1% in [1]; 7.29% in [2]; 33.1% in [3]; 11.1% in [4]; 56.8% in test [5]; 3.12% in test [6]. In addition, the inhibition in test [7] was found to be 7.84%; in test [8], 2.73%; in test [9], 15.9%; in [10], 5.04%; in test [11] it was 24%; in [12], 0.2%. Besides, the inhibition in test [13] is -1.25%; in [14] it was 9.05%; in [15], 40.6%; in test [16] it was 6.64%; in test [17] it was 9.59%; in [18] it was 2.37%. Also, the inhibition in test [19] is 10.2%; in test [20], -0.2%.
For the compound `COc1ccc2ncn(-c3cc(O[C@H](C)c4ccccc4C(F)(F)F)c(C(N)=O)s3)c2c1`, the inhibition in test [1] was 1.97%; in test [2], -0.65%; in test [3], 5.41%; in test [4], -0.14%; in [5] it was 2.51%; in test [6] it was -0.15%. Also, the inhibition was 3.25% in test [7]; 0.74% in test [8]; 4.03% in test [9]; 0.4% in test [10]; 4.83% in test [11]; -0.55% in test [12]. For the same compound, the inhibition is 0.78% in [13]; 1.28% in test [14]; 3.44% in test [15]; -1.44% in test [16]; 0.1% in test [17]; 1.71% in test [18]. In addition, the inhibition in test [19] was 7.56%; in test [20] it was -0.14%.
As to `CN(c1ccc(NC(=O)NCCN2CCOCC2)cc1)c1ccnc(Nc2ccc(CS(C)(=O)=O)cc2)n1`, the inhibition in test [1] was determined as 9.85%; in [2] it was 1.24%; in test [3] it was 5.47%; in test [4], 2.36%; in test [5], 7.07%; in [6], 2.87%. In addition, the inhibition in test [7] amounted to 8.84%; in test [8] it was 2.32%; in test [9] it was 9.63%; in test [10], 0.88%; in test [11] it was 2.47%; in test [12], 0.41%. Also, the inhibition in test [13] is 2.08%; in [14], 2.5%; in test [15], 5.5%; in test [16], 2.91%; in test [17], 6.71%; in [18], 0.61%. For the same compound, the inhibition was -0.22% in [19] and 0.04% in test [20].

Values taken from ChEMBL document CHEMBL1961873, “Compounds: GSK PKIS; Assays: Nanosyn kinase panel” (2012).
